Laboratory results reported in the supplement of paper PMC10646978.
± gives the standard deviation.

These compounds were tested on RAW-Dual (murine macrophage reporter line) (assay: NF-kB reporter (SEAP) activity fold change vs agonist alone; higher = enhanced NF-kB activity). Conditions: modulator concentration 10 µM; agonist: LPS 0.1 ug/mL.
Outline: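 Compound reached 10 μM final in each well by pin transfer, onto RAW-Dual murine macrophage reporter cells seeded at 50 000 per well in 384-well plates. After 1 hour at 37 °C, the cells were stimulated overnight with a PRR agonist. SEAP in the supernatant was read with QUANTI-Blue at 620 nm absorbance for NF-κB, and Lucia luciferase was read with QUANTI-Luc luminescence for IRF. Each signal was turned into fold change against the mean agonist-only control on the same plate, and two replicate plates were averaged with propagated errors.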

`CN1CCN(c2ccc(-c3cccc(NC(=O)COc4ccc(Cl)cc4Cl)c3)nn2)CC1` and `O=C(CCN1C(=O)c2cccc([N+](=O)[O-])c2C1=O)Nc1ccc(Cl)cc1` are within error of each other in NF-kB reporter: 0.922 ± 0.086 for the first, 1.02 ± 0.058 for the second.

Going from `N#CCCC1(CCC#N)S(=O)(=O)CC(c2ccc(Cl)cc2)CS1(=O)=O` to `O=C(Nc1nc2cccc(-c3ccc(CN4CCS(=O)(=O)CC4)cc3)n2n1)C1CC1`, the NF-kB reporter falls from 0.909 ± 0.056 to 0.639 ± 0.07.

Going from `Fc1ccc(Nc2nc(NN=Cc3ccc(Cl)cc3)nc(N3CCCCC3)n2)cc1` to `Fc1ccccc1C=NNc1nc(-c2ccccc2)cc(-c2ccccc2)n1`, the NF-kB reporter rises from 0.949 ± 0.13 to 1.19 ± 0.094.

First: CC(C)(C)C1CCC(OC(=O)CCC(=O)O)CC1 (stereo not drawn)
Second: C=C1CCC2C(C)(CO)C(O)CCC2(C)C1CC=C1C(=O)OCC1O (stereo not drawn)
The NF-kB reporter of the first is higher: 0.931 ± 0.073 for the first, 0.496 ± 0.025 for the second.

`NC(=O)c1ccc(N2CCOCC2)c([N+](=O)[O-])c1` and `CC1(C)NC(=O)N(c2ccc([N+](=O)[O-])c(C(F)(F)F)c2)C1=O` are within error of each other in NF-kB reporter: 1 ± 0.089 for the first, 1.11 ± 0.23 for the second.

First: O=C(NCC1CCCO1)c1[nH]nnc1-c1ccc(F)cc1 (stereo not drawn)
Second: COC(=O)C1=CN(CC2CCCO2)C=C(C(=O)OC)C1c1cccc(Cl)c1 (stereo not drawn)
The NF-kB reporter of the first is higher: 0.996 ± 0.075 for the first, 0.736 ± 0.065 for the second.

`COc1ccc(CCn2c(C)c(C)n3c4c(=O)n(CCC(C)C)c(=O)n(C)c4nc23)cc1OC` and `COc1ccc2cc(Br)ccc2c1CC(N)=O` are within error of each other in NF-kB reporter: 1.01 ± 0.12 for the first, 1.07 ± 0.12 for the second.

Going from `Cc1sc2ncnc(Nc3ccc(F)cc3)c2c1C` to `Oc1cccc(C=Nc2ccc(N=Cc3cccc(O)c3O)cc2)c1O`, the NF-kB reporter falls from 0.948 ± 0.11 to 0.727 ± 0.069.

`CC1CCN(c2cc(N3CCNCC3)ncn2)CC1` and `COC1CCN(C2CCN(S(=O)(=O)c3ccccc3)CC2)CC1` are within error of each other in NF-kB reporter: 1.08 ± 0.054 for the first, 1.01 ± 0.082 for the second.
